Test results reported in PubChem BioAssay (Tox21).
Inconclusive results are not listed. Calls of active or inactive are those of the source. Unless noted, calls come from the whole dose curve; as a rule, active = well fitted curve in the direction sought with a large enough effect in the repeat runs; inconclusive = weak or mixed curves; inactive = no such curve, though single readings can be large; an effect the other way counts as inactive or inconclusive.

Columns and labels:
[1] = target: Aromatase (Homo sapiens) (UniProt P11511); test: qHTS assay to identify aromatase inhibitors (AID 743083); note: nearly all actives have a fitted effect of over 55% in size; note: potency is the fitted concentration of half-maximal effect
[2] = target: Aryl hydrocarbon receptor (Homo sapiens) (UniProt P35869); test: qHTS assay to identify small molecule that activate the aryl hydrocarbon receptor (AhR) signaling pathway (AID 743085);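 note: HG2L7.5c1 human HepG2 liver cells with stably integrated DRE-driven firefly reporter; nearly all actives have a fitted effect of over 15% in size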
How it was run: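 A multiplexed format paired cell viability (CellTiter-Fluor fluorescence) with AhR-dependent luciferase output (ONE-Glo luminescence) in the same wells of HepG2 DRE-luc cells after 24 h compound exposure at 37C.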

[3] = qHTS assay to identify small molecule antagonists of the retinoic acid receptor (RAR) signaling pathway (AID 1159552; note: nearly all actives have a fitted effect of over 50% in size; note: potency is the fitted concentration of half-maximal effect)
How it was run: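 Antagonism of retinol-induced RARE reporter activity was measured in C3RL4 cells. Exposure to compounds and 1 uM final retinol lasted 6 hr at 37 C, with luminescence as endpoint.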

[4] = qHTS assay to identify small molecule agonists of H2AX (AID 1224845; active = well fitted activation curve with a large enough effect in the signal ratio in the repeat runs, not every such curve was filed as active; the % refers to the signal ratio; note: potency is the fitted concentration of half-maximal effect)
How it was run: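 Wild-type CHO-K1 cells plated overnight, then exposed 3 hr at 37C to compounds at 15 concentrations (0.76% DMSO). Lysed, then HTRF anti-pH2AX(S139)-cryptate/anti-H2AX-d2 detection after 24 hr at room temperature; emissions 665 and 620 nm.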

[5] = Caspase-3/7 induction in HepG2 cells by small molecules, qHTS assay (AID 1346978); note: nearly all actives have a fitted effect of over 15% in size; note: potency is the fitted concentration of half-maximal effect
How it was run: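 Wild-type HepG2 cells (2,000/well) were settled 5 h at 37 C, 5% CO2, then exposed to compounds in DMSO for 17 h. Caspase-3/7 activity was read by luminescence 30 min after adding Caspase-Glo 3/7 reagent at room temperature.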

[6] = target: Acetylcholinesterase (Homo sapiens) (UniProt P22303); test: Acetylcholinesterase (AChE) small molecule antagonists: colormetric cell-based qHTS assay (AID 1347395; calls by dose curve; note: nearly all actives have a fitted effect of over 30% in size)
How it was run: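 Homogeneous whole-cell format. SH-SY5Y cells seeded overnight, dosed with compound (30 min, 37 C, 5% CO2), then given DTNB/acetylthiocholine cocktail for 90 min at 37 C; colorimetric signal.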

[7] = target: Acetylcholinesterase (Homo sapiens) (UniProt P22303); test: Acetylcholinesterase (AChE) small molecule antagonists: enzyme-based qHTS assay (AID 1347397; calls by dose curve; note: nearly all actives have a fitted effect of over 55% in size); settings: Potency: AChE enzyme activity inhibition; outcome: AChE enzyme activity inhibition
How it was run: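 Tox21 library chemicals are tested in qHTS format against recombinant human AChE. The enzyme, dispensed at 50 mU/mL, sits with compound for 30 min at room temperature. A DTNB–acetylthiocholine cocktail follows, and colour is read after 10 min.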

[8] = target: Acetylcholinesterase (Homo sapiens) (UniProt P22303); test: Acetylcholinesterase (AChE) small molecule antagonists: fluorescence cell-based qHTS assay (AID 1347398; calls by dose curve; note: nearly all actives have a fitted effect of over 50% in size); settings: Potency: AChE activity; outcome: AChE activity
How it was run: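 Cellular AChE inhibition: SH-SY5Y cells treated with test chemical for 30 min at 37 C, then acetylthiocholine hydrolysis followed over 40 min at room temperature via thiocholine-reactive Thiolite Green fluorescence (490/520 nm).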

[9] = target: Acetylcholinesterase (Homo sapiens) (UniProt P22303); test: Acetylcholinesterase (AChE) small molecule antagonists: enzyme-based qHTS assay with human liver microsomes (AID 1347399; calls by dose curve; note: nearly all actives have a fitted effect of over 60% in size); settings: Potency: qHTS inhibition; outcome: qHTS inhibition
How it was run: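 Recombinant human AChE (50 mU/mL in the enzyme mix) and human liver microsomes (0.25 mg/mL final) were preincubated with compound and NADPH (0.25 mg/mL final) for 30 min at 37 C. Acetylthiocholine/DTNB was then added; thiocholine was read colorimetrically after 10 min at room temperature.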

[10] = qHTS assay to identify small molecule agonists of the estrogen related receptor (ERR) signaling pathway from Tox21 library (AID 1224849; calls by dose curve; note: nearly all actives have a fitted effect of over 15% in size); settings: ERR reporter cell line, ONE-Glo luciferase, 18 h; at 92.4 µM (top of the series) unless noted
How it was run: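 Quantitative HTS in agonist format: NTP ERR cell line, compounds transferred in DMSO after 6 h plating, 18 h incubation at 37 C, ONE-Glo luminescence endpoint.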

[11] = qHTS assay to identify small molecule antagonists of the estrogen related receptor (ERR) signaling pathway - cell viability counter screen (AID 1224818);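 note: viability measured after 17.5 h of compound exposure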
How it was run: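 Quantitative high-throughput viability counter screen in ERR cells. Compounds (DMSO) incubated 17.5 h at 37 C; read-out was CellTiter-Fluor fluorescence.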

[12] = qHTS assay to identify small molecule antagonists of the estrogen related receptor (ERR) signaling pathway (AID 1224819;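 note: luminescence from an ERR-driven luciferase reporter measured with One-Glo reagent; nearly all actives have a fitted effect of over 50% in size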)
How it was run: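 ERR reporter cell line (NTP) plated at 2,000 cells/well, settled 6 h at 37C/5% CO2, then exposed to LOPAC compounds for 18 h at 37C. One-Glo luciferase luminescence read after 30 min at room temperature.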

[13] = qHTS assay to identify small molecule agonists of the estrogen related receptor (ERR) signaling pathway (AID 1224820)
How it was run: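 An ERR cell line provided by NTP was seeded at 2,000 cells per well and allowed to settle for 6 h before compounds in DMSO were added. After 18 h at 37 C, luciferase activity was measured by One-Glo luminescence.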

[14] = test system: estrogen-related receptor alpha (ERRalpha) with PGC-1alpha coactivator, human; test: qHTS assay to identify small molecule antagonists of the estrogen related receptor signaling pathway with the pleiotropic PPARgamma coactivator (PGC) (AID 1224821; calls by dose curve;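 note: lower luminescence signal means antagonism of PGC/ERR signalling; nearly all actives have a fitted effect of over 50% in size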)
How it was run: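 A PGC/ERR cell line supplied by NTP is seeded, allowed 6 h at 37 C, and treated with test compounds in DMSO for 18 h. Signal is then measured as luciferase luminescence using One-Glo.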

[15] = qHTS assay to identify small molecule antagonists of the estrogen related receptor signaling pathway with the pleiotropic PPARgamma coactivator (PGC) cell viability counter screen (AID 1224822)
How it was run: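 Cytotoxicity in the PGC/ERR cell line is assessed with CellTiter-Fluor, read as fluorescence intensity 30 min after reagent addition, following 17.5 h compound treatment at 37 C.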

[16] = qHTS assay to identify small molecule agonists of the estrogen related receptor signaling pathway with the pleiotropic PPARgamma coactivator (PGC) (AID 1224823)
How it was run: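 Compounds dissolved in DMSO are added by pin tool to PGC/ERR cells that have settled for 6 h, and incubation continues 18 h at 37 C. Reporter output is measured as One-Glo luminescence.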
% is set by controls: 0 for no effect and ±100 for the full control effect.

Chain of Acetylcholinesterase (Homo sapiens) (P22303 whole entry, looked up): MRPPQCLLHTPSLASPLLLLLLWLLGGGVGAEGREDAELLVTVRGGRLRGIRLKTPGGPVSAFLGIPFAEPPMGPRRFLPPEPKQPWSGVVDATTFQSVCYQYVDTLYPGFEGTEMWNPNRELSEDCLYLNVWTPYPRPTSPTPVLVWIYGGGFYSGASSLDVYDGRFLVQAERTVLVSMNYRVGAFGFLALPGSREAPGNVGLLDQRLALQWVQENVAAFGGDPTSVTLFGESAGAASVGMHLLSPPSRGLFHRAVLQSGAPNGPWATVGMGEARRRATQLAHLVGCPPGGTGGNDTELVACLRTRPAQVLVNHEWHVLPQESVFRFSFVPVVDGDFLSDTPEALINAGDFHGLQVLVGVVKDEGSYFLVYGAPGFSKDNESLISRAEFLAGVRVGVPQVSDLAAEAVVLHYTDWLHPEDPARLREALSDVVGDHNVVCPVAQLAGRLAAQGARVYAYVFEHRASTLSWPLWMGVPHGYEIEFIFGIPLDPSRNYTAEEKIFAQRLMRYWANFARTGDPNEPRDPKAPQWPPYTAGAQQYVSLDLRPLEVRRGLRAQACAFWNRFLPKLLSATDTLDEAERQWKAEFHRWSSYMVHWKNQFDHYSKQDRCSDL
Chain of Aryl hydrocarbon receptor (Homo sapiens) (P35869 whole entry, looked up): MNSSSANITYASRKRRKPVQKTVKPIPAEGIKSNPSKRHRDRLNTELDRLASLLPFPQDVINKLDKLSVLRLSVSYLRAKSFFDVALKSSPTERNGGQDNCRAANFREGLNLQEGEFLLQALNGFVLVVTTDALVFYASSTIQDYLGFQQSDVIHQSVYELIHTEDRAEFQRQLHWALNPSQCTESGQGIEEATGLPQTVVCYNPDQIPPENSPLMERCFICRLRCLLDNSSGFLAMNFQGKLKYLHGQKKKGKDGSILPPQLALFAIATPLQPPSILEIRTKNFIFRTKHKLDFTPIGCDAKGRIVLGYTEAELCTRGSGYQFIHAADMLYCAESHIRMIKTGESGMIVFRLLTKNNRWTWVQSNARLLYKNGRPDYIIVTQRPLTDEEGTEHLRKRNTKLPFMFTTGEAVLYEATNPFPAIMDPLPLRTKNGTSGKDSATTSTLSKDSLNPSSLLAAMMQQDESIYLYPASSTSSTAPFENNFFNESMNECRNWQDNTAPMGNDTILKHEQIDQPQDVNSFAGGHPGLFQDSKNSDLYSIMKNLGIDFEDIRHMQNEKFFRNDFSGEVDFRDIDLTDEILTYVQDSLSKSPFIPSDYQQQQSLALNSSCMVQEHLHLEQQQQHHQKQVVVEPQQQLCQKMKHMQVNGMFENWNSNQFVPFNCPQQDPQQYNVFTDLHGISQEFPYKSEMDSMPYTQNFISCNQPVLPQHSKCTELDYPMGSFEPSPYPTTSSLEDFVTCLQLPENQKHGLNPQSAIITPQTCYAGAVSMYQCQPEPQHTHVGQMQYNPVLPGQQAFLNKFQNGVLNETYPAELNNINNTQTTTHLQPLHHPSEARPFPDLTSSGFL
Chain of Aromatase (Homo sapiens) (P11511 whole entry, looked up): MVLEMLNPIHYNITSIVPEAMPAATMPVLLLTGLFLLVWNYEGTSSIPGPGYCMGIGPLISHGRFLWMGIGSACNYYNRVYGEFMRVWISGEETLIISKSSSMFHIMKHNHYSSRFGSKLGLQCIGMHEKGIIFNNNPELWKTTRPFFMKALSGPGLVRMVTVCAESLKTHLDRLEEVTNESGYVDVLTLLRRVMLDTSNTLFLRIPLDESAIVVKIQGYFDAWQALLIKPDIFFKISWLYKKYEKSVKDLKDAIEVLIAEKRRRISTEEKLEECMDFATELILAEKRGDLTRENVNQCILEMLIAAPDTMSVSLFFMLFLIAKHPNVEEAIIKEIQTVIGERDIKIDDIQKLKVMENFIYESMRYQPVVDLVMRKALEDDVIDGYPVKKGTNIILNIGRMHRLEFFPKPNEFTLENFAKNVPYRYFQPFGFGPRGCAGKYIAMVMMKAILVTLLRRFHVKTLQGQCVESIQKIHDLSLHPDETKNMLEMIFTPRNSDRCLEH

C[C@@]12C(=O)OC(=O)[C@]1(C)C1CCC2O1
inactive: Potency [2] | Potency [6] | Potency [7] | Potency [8] | Potency [9]
active: Potency [1] 3.59 µM | Potency [3] 5.31 µM | Potency [4] 22 µM | Potency [5] 0.376 µM

C=CCOC(=O)c1ccccc1C(=O)OCC=C
inactive: Potency [1] | Potency [2] | Potency [3] | Potency [4] | Potency [6] | Potency [7] | Potency [8] | Potency [9]

O=[N+]([O-])c1cccc(Cl)c1Cl
inactive: Potency [2] | Potency [3] | Potency [6] | Potency [7] | Potency [8] | Potency [9]

Nc1cccc([N+](=O)[O-])c1
inactive: Potency [1] | Potency [3] | Potency [6] | Potency [7] | Potency [8] | Potency [9]

CC(C)(C)OCC1CO1 (stereo not given)
inactive: Potency [1] | Potency [3] | Potency [6] | Potency [7] | Potency [8] | Potency [9]

c1cc(OCC2CO2)cc(OCC2CO2)c1 (stereo not given)
inactive: Potency [2] | Potency [3] | Potency [6] | Potency [7] | Potency [8] | Potency [9]
active: Potency [1] 38.3 µM

COc1ccccc1[N+](=O)[O-]
inactive: Potency [1] | Potency [2] | Potency [3] | Potency [4] | activity change, positive = activation [10] 4.31% | Potency [5] | Potency [6] | Potency [7] | Potency [8] | Potency [9]

Nc1ccccc1[N+](=O)[O-]
inactive: Potency [1] | Potency [2] | Potency [3] | Potency [5] | Potency [6] | Potency [7] | Potency [8] | Potency [9]

COc1ccc2c(c1O)-c1cccc3c1[C@@H](C2)N(C)CC3
inactive: Potency [11] | Potency [12] | Potency [13] | Potency [14] | Potency [15] | Potency [16]

CN1C2CCC1CC(OC(c1ccccc1)c1ccccc1N)C2 (stereo not given)
inactive: Potency [11] | Potency [12] | Potency [13] | Potency [14] | Potency [15] | Potency [16]

NCC(O)c1cc(O)c(O)cc1F (stereo not given)
inactive: Potency [11] | Potency [12] | Potency [13] | Potency [14] | Potency [15] | Potency [16]

CP(=O)(O)C1=CCNCC1
inactive: Potency [11] | Potency [12] | Potency [13] | Potency [14] | Potency [15] | Potency [16]

CC1=NN=C(c2ccc(N)cc2)c2cc3c(cc2C1)OCO3
inactive: Potency [11] | Potency [12] | Potency [13] | Potency [14] | Potency [15] | Potency [16]

NC(N)=NOCC[C@H](N)C(=O)O
inactive: Potency [11] | Potency [12] | Potency [13] | Potency [14] | Potency [15] | Potency [16]

CC(C)(C)c1o[nH]c(=O)c1CC(N)C(=O)O (stereo not given)
inactive: Potency [11] | Potency [12] | Potency [13] | Potency [14] | Potency [15] | Potency [16]

OC1CCCCC1N1CCC(c2ccccc2)CC1 (stereo not given)
inactive: Potency [11] | Potency [12] | Potency [13] | Potency [14] | Potency [15] | Potency [16]

CC(C)NP(=O)(NC(C)C)OP(=O)(NC(C)C)NC(C)C
inactive: Potency [11] | Potency [12] | Potency [13] | Potency [14] | Potency [15] | Potency [16]

C[C@H]1C2Cc3ccc(O)cc3[C@@]1(C)CCN2CC1CC1
inactive: Potency [11] | Potency [12] | Potency [13] | Potency [14] | Potency [15] | Potency [16]

Clc1cc(I)cc(Cl)c1NC1=NCCN1
inactive: Potency [11] | Potency [12] | Potency [13] | Potency [14] | Potency [15] | Potency [16]

NCCc1c[nH]c2ccc(C(N)=O)cc12
inactive: Potency [11] | Potency [12] | Potency [13] | Potency [14] | Potency [15] | Potency [16]

CC(N)c1cccc(Cl)c1Cl (stereo not given)
inactive: Potency [11] | Potency [12] | Potency [13] | Potency [14] | Potency [15] | Potency [16]

C[C@@H](N)Cc1cnc[nH]1
inactive: Potency [11] | Potency [12] | Potency [13] | Potency [14] | Potency [15] | Potency [16]

C#CCN[C@H](C)Cc1ccccc1
inactive: Potency [11] | Potency [12] | Potency [13] | Potency [14] | Potency [15] | Potency [16]

CCCN1CCO[C@@H]2c3cc(O)ccc3OC[C@H]21
inactive: Potency [11] | Potency [12] | Potency [13] | Potency [14] | Potency [15] | Potency [16]

Oc1ccc2c3c1O[C@H]1c4[nH]c5c(c4C[C@@]4(O)[C@@H](C2)N(CC2CC2)CC[C@]314)C[C@@]1(O)[C@H]2Cc3ccc(O)c4c3[C@@]1(CCN2CC1CC1)[C@H]5O4
inactive: Potency [11] | Potency [12] | Potency [13] | Potency [14] | Potency [15] | Potency [16]

CN(N=O)c1ccc(O)c(O)c1
inactive: Potency [11] | Potency [12] | Potency [13] | Potency [14] | Potency [15] | Potency [16]

Nc1ncnc2c1ncn2[C@@H]1O[C@H](COP(=O)(O)CP(=O)(O)OP(=O)(O)O)C(O)[C@H]1O (stereo not given in full)
inactive: Potency [11] | Potency [12] | Potency [13] | Potency [14] | Potency [15] | Potency [16]

CCCN1CC[C@@H]2c3cc(O)ccc3CC[C@@H]21
inactive: Potency [11] | Potency [12] | Potency [13] | Potency [14] | Potency [15] | Potency [16]

C[N+]1(C)CCC(OC(=O)C(c2ccccc2)c2ccccc2)CC1
inactive: Potency [11] | Potency [12] | Potency [13] | Potency [14] | Potency [15] | Potency [16]

S=C(NC1CCCCC1)N1CCC(c2cnc[nH]2)CC1
inactive: Potency [11] | Potency [12] | Potency [13] | Potency [14] | Potency [15] | Potency [16]

NCCc1c[nH]c2ccc(O)cc12
inactive: Potency [11] | Potency [12] | Potency [13] | Potency [14] | Potency [15] | Potency [16]

OCc1cnc[nH]1
inactive: Potency [11] | Potency [12] | Potency [13] | Potency [14] | Potency [15] | Potency [16]

CC(=O)NCCc1c[nH]c2ccccc12
inactive: Potency [11] | Potency [12] | Potency [13] | Potency [14] | Potency [15] | Potency [16]
